From PubChem BioAssay (NCATS)
Results filed as inconclusive are left out. The source made the active and inactive calls. Calls follow the shape of the dose curve; as a rule, active = well fitted cell-killing curve with a large enough effect; inconclusive = small, poorly fitted or top-dose-only effect, or effect the other way; inactive = flat fitted curve, though single readings scatter.

Tests used:
Assay in all cases: Primary qHTS to identify gynecologic anti-cancer compounds using libraries of approved drugs and bioactive compounds (AID 1345084); also: nearly all actives have a fitted effect of over 55% in size
C33A = settings: Gynecologic cancer cell panel viability, ATPlite luminescence, 48 h; series mostly up to 57.5 µM
Summary of the method: (§1)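 In this quantitative HTS, cell killing is estimated from loss of ATP-dependent luciferase light. Cells see five compound concentrations over a 48 h exposure.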

CAOV3 = settings: Gynecologic cancer cell panel viability, ATPlite luminescence, 48 h; series mostly up to 57.5 µM
Summary of the method: as §1

CASKI = settings: Gynecologic cancer cell panel viability, ATPlite luminescence, 48 h; series mostly up to 57.5 µM
Summary of the method: as §1

Es-2 = settings: Gynecologic cancer cell panel viability, ATPlite luminescence, 48 h; series mostly up to 57.5 µM
Summary of the method: as §1

HeLa = settings: Gynecologic cancer cell panel viability, ATPlite luminescence, 48 h; series mostly up to 57.5 µM
Summary of the method: as §1

Hek293T = settings: Gynecologic cancer cell panel viability, ATPlite luminescence, 48 h, control line for the selectivity index; series mostly up to 57.5 µM
Summary of the method: as §1

JEG-3 = settings: Gynecologic cancer cell panel viability, ATPlite luminescence, 48 h; series mostly up to 57.5 µM
Summary of the method: as §1

OV90 = settings: Gynecologic cancer cell panel viability, ATPlite luminescence, 48 h; series mostly up to 57.5 µM
Summary of the method: as §1

PA-1 = settings: Gynecologic cancer cell panel viability, ATPlite luminescence, 48 h; series mostly up to 57.5 µM
Summary of the method: as §1

Tov-21-G = settings: Gynecologic cancer cell panel viability, ATPlite luminescence, 48 h; series mostly up to 57.5 µM
Summary of the method: as §1

Tov112D = settings: Gynecologic cancer cell panel viability, ATPlite luminescence, 48 h; series mostly up to 57.5 µM
Summary of the method: as §1

SKOV3 = settings: Gynecologic cancer cell panel viability, ATPlite luminescence, 48 h; series mostly up to 57.5 µM
Summary of the method: as §1

Measured: Potency

CC(C)=CCC(O)/C(C)=C/CO[C@@H]1O[C@H](CO)[C@@H](O)[C@H](O)[C@H]1O (some centres undefined)
not listed: SKOV3
inactive: all other assays above

C[C@H](C/C=C/C(C)(C)O)[C@H]1CC[C@@]2(C)[C@@H]3[C@@H](O[C@@H]4O[C@H](CO)[C@@H](O)[C@H](O)[C@H]4O)C=C4C(CC[C@H](O)C4(C)C)[C@]3(C=O)CC[C@]12C (some centres undefined)
not listed: SKOV3
inactive: all other assays above

CC(C)N(CCCCOCC(=O)NS(C)(=O)=O)c1cnc(-c2ccccc2)c(-c2ccccc2)n1
not listed: SKOV3
inactive: all other assays above

CC(=O)OC1C[C@@]2(C)[C@@H](CC[C@@H](C)[C@]23Cc2c(O)cc4c(c2O3)CNC4=O)C(C)(C)[C@@H]1O (some centres undefined)
not listed: SKOV3
inactive: all other assays above

CCCN1CCN(c2ccc(C(=O)NC3(C(=O)NCC#N)CCCCC3)cc2)CC1
inactive: all assays above

OCCc1ccc(O[C@@H]2O[C@H](CO)[C@@H](O)[C@H](O)[C@H]2O)cc1
not listed: SKOV3
inactive: all other assays above

O=C(Cc1ccc(-c2ccccc2)cc1)NC1CCC1
not listed: SKOV3
inactive: all other assays above

C[C@@H]1C(=O)OC[C@H]2C(C(=O)O)=C[C@@H]3CC(C)(C)C[C@]312
not listed: Tov-21-G
inactive: all other assays above

CC(C)(O)c1ccc2c(c1)C(O)C[C@H]1[C@](C)(C(=O)O)CCC[C@]21C (some centres undefined)
not listed: SKOV3
inactive: all other assays above

NCc1c[nH]c(=S)n1[C@@H]1CCc2c(F)cc(F)cc2C1
not listed: SKOV3
inactive: all other assays above

CCn1cc(NC(=S)Nc2cc(Cl)ccc2OC)c(C(N)=O)n1
inactive: all assays above

CC1=CCC(C(C)(C)O[C@@H]2O[C@H](CO[C@@H]3O[C@@H](C)[C@H](O)[C@@H](O)[C@H]3O)[C@@H](O)[C@H](O)[C@H]2O)CC1 (some centres undefined)
not listed: SKOV3
inactive: all other assays above

CC(=O)C=C=C1C(C)(C)CC(O[C@@H]2O[C@H](CO)[C@@H](O)[C@H](O)[C@H]2O)CC1(C)O (some centres undefined)
not listed: SKOV3
inactive: all other assays above

COc1cc2ncnc(Nc3ccc(O)cc3)c2cc1OC
not listed: Tov-21-G
inactive: all other assays above

CCCOc1ccc(-c2nc(OC)c3ccccc3n2)cc1
not listed: SKOV3
inactive: all other assays above

CC1(C)CCC2(C(=O)OC3OC(CO)C(O)C(O)C3O)CCC3(C)C(=CCC4C5(C)CCC(O)C(C)(C(=O)O)C5CCC43C)C2C1O (centres undefined)
not listed: SKOV3
inactive: all other assays above

COC(=O)C(C)C1CCC2(C)C(=O)C=CC(C)(O)C2C1O (centres undefined)
not listed: SKOV3
inactive: all other assays above
